Compound activity from PubChem BioAssay.
Only some compounds are listed: those with a hit (about 5.7% of all), similar ones and a draw of the others.
FAS-TE inh = FAS thioesterase domain inhibitors, primary screen, biochemical, fluorescence intensity, uHTS | 360,000 compounds, 0.67% hits | inhibition, % at 15 µM | Fatty acid synthase (Homo sapiens), P49327 | recombinant FAS-TE, OMFH fluorogenic substrate, fluorescence endpoint;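 active = compounds whose normalised, plate-corrected inhibition of enzyme fluorescence in the single-dose primary screen is 50% or more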;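 note: 0% = DMSO with enzyme and 100% = substrate without enzyme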
rCAG binder = binders of r(CAG) RNA repeats, primary screen, biochemical, fluorescence | r(CAG) RNA repeat, TO-PRO-1 dye displacement fluorescence | inhibition, % at 3 µM | 370,000 compounds, 1.3% hits | AID 651821, 2012;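 active = inhibition above the plate cutoff, the mean of all test compounds on that plate plus 3 SD, cut at about 35% in these data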;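 note: 0% = DMSO alone and 100% = 100 µM mitoxantrone as full dye displacement; higher means more dye released from RNA so lower well fluorescence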
GRIN3A LBD mod = binders of NR3A ligand-binding domain, primary screen, biophysical, differential scanning fluorimetry, uHTS; NR3A LBD differential scanning fluorimetry, Tm shift; 0% = protein alone, 100% = glycine-bound protein; 340,000 compounds, 2.5% hits; Tm shift relative to glycine control, % at 25 µM; AID 1259313, 2017; Glutamate receptor ionotropic, NMDA 3A (GRIN3A) ligand-binding domain;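 active = melting temperature shift of at least 10% of the positive control shift, at one fixed dose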
Myeloid diff MLP = induction of myeloid progenitor differentiation, primary screen, cell-based, flow cytometry, MLPCN library. ER-HoxA9 myeloid progenitors, lysozyme-GFP differentiation. calls only at 10 µM. 360,000 compounds, 1% hits. AID 624256, 2012;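 active = normalized GFP-positive differentiation at or above the plate's own cutoff, the solvent-only control mean plus 3 SD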;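 note: cells exposed to compound for four days before flow analysis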
MPTP block = mitochondrial permeability transition pore inhibitors, primary screen, biochemical, isolated mouse mitochondria, absorbance | Ca2+ swelling absorbance, 30 min | 360,000 compounds, 1.4% hits | inhibition, % at 10 µM;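 active = inhibition of 50% or more, scaled per plate between neutral and stimulator controls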;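 note: 0% = DMSO wells given calcium and 100% = 1 mM EGTA wells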
An asterisk follows results filed as active; i = inactive; · = no result given; + = active, no number; ! = not confirmed by another sample.

SMILES	FAS-TE inh	rCAG binder	GRIN3A LBD mod	Myeloid diff MLP	MPTP block
CCc1ccc2c(c1)cc(CN(C(=S)Nc1ccccc1)C1CC1)c1nnnn12	7	3	-3	i	4
COc1ccccc1CN1C(=O)CN(C2CCCC2)C(=O)C1c1ccc(F)cc1 (stereo not given)	2	-5	-2	+	0
COc1ccccc1Cn1c(=S)[nH]c2cc(C(=O)N3CCC(C(N)=O)CC3)ccc2c1=O	-8	5	3	+	-1
COc1ccc(N2CCc3c(C)nc4c(OC)cc(OC)cc4c32)cc1	2	13	1	i	36
COc1ccc(C(=O)c2c[nH]c(C(=O)NCC3CCCO3)c2)cc1 (stereo not given)	-5	-5	2	i	-3
S=C(Nc1ccc(Cl)c(Cl)c1)N1CCN(c2ccccn2)CC1	-1	1	11*	i	1
O=C(Nc1ccc(-c2cn3ccsc3n2)cc1)C1COc2ccccc2O1 (stereo not given)	10	5	24*	i	-1
Cc1cnc(NC(=O)Cc2ccc(Br)cc2)s1	-4	5	3	i	4
COc1cc(CNc2ccc(N3CCCC3)cc2)ccc1OCc1ccccc1	40	12	-11	+	2
CN1CCN(C(=O)c2ccc3c(Cl)c4c(nc3c2)CCCC4)CC1	1	-6	0	i	-1
CC1CCC2(CC1)NC(=O)N(CC(=O)N1CCOCC1)C2=O (stereo not given)	-6	0	0	i	-1
OC[C@@H]1CC[C@@H]2O[C@H](CCc3ccc(-c4ccc(F)cc4)cc3)[C@@H](n3cc(C4CC4)nn3)C[C@@H]2O1	·	8	·	·	·
Cc1nc(C(=O)O)cc([N+](=O)[O-])c1C	-6	2	·	i	1
O=C(O)c1cc(-c2cccc3ccccc23)nc2ccccc12	-3	-1	3	i	1
Nc1nonc1-n1nnc(C(=O)N/N=C/c2ccc(OCc3ccccc3)cc2)c1CNc1ccccc1	-2	6	31*	i	4
CCCCN(CC)C(=O)c1cc2cc3ccc(Cl)cc3nc2o1	42	-1	19*	i	3
O=S(=O)(NCC(c1cccs1)N1CCc2ccccc2C1)c1ccccc1 (stereo not given)	17	-2	14*	i	1
COCCCn1c(O)c(/C=C2\N=C(C#N)C(=Nc3ccc(C)cc3)O2)sc1=S	-25	11	-3	i	20
FC(F)Sc1ccc(N=C2NN=C(c3ccc4c(c3)OCCO4)CS2)cc1	-149	14	15*	i	9
c1ccc(Cn2nnnc2C(c2cccs2)N2CCCCCC2)cc1 (stereo not given)	29	-4	4	i	3
CC(N=Cc1cc([N+](=O)[O-])ccc1O)c1ccccc1 (stereo not given)	-8	3	0	i	43
CC(C)n1c(=O)c2ccccc2n1Cc1cn(-c2ccccc2)nn1	-5	-1	·	i	-1
O=C(NCC1CCCO1)c1sc2ccccc2c1Cl (stereo not given)	-9	-3	11*	i	-1
O=C(O)c1ccc(N=N/C(=N\Nc2ccc(C(=O)O)cc2)c2ccccc2)cc1	-6	76*	23*	i	3
Cc1cccc(-n2ncc3c(NCc4ccccc4)ncnc32)c1	17	3	-13	+	2
SMILES	FAS-TE inh	rCAG binder	GRIN3A LBD mod	Myeloid diff MLP	MPTP block
CN(C)S(=O)(=O)n1cc(/C=C(\NC(=O)c2ccccc2)C(=O)N2CCOCC2)c2ccccc21	25	-3	-3	i	-2
O=C(Nc1nc(-c2cccs2)cs1)c1cccc(S(=O)(=O)N2CCCCCC2)c1	19	14	5	+	2
COCc1nc(-c2ccc(-c3ccc(OC)cc3)nc2OC)no1	8	3	31*	i	-1
C#CCn1c(=NC(=O)c2cc(-c3cccs3)nc3ccccc23)sc2cc(S(N)(=O)=O)ccc21	11	9	15*	i	2
Cc1cc(NC(=O)CSc2nc3c(sc4ccccc43)c(=O)n2CCc2ccccc2)n[nH]1	-7	3	27*	i	0
Oc1ccc(NC(=S)Nc2ccccc2)cc1	-1	1	-1	i	0
CCOC(=O)c1c(O)c2cc(Cl)ccc2n(CC)c1=O	-1	0	1	i	1
C(=N\Nc1nc(Nc2ccccc2)nc(N2CCOCC2)n1)/c1c[nH]c2ccccc12	·	16	18*	·	·
CCOc1cccc(CNCCO)c1OCc1ccc(Cl)cc1	2	4	1	i	-1
N#CC1=C(N)Oc2cc(N)ccc2C1c1ccc(F)cc1F (stereo not given)	5	2	-3	+	1
CN1CCN(c2ccc3c(c2)Oc2ccccc2CN(Cc2cn(Cc4cccc(C(F)(F)F)c4)nn2)S3(=O)=O)CC1	·	8	·	·	·
Cc1nnc(SCC(=O)N2CCC(Cc3ccccc3)CC2)n(N)c1=O	-3	-9	11*	i	2
Cc1c(C(=O)OCC(=O)Nc2cccc(S(N)(=O)=O)c2)oc2c1ccc1ccccc12	18	31	15*	i	4
O=C(/C=C/c1ccc([N+](=O)[O-])cc1)N1CCN(S(=O)(=O)c2cccs2)CC1	19	1	-1	i	4
Cc1cccc(/C=C(\C(=O)O)c2ccc(S(=O)(=O)N3CCCC3)s2)c1	-4	19	-1	i	0
CNC(=S)Nc1cc2oc3ccccc3c2cc1OC	7	5	18*	i	0
CCCC[n+]1c2ccccc2cc2ccccc21	-6	4	22*	i	-3
C[C@@H]1ON(C)[C@H]2C[C@H]3c4cc(Br)ccc4CCN3C[C@@H]12	·	-2	·	·	·
Clc1ccccc1OCc1nc(-c2ccccn2)no1	-5	-4	11*	i	-1
C=CCN1C(=O)c2ccc(C(=O)OCC(=O)Nc3ccc(S(N)(=O)=O)cc3)cc2C1=O	-8	8	17*	i	0
CCCCON1C(=O)c2cccc3cccc(c23)C1=O	5	0	-2	i	0
CC(C)(C)C(=O)OC12CCCN(C1)/C(=C/c1ccc(C#N)cc1)C2 (stereo not given)	·	-5	·	·	·
Cc1nc(S/C(=C/c2ccc(-c3cccc(Cl)c3)o2)C(=O)O)n[nH]1	-15	21	0	+	1
CCCCC(=O)N(Cc1ccccc1)c1ccccc1C(=O)Nc1cc(OC)ccc1OC	·	4	·	·	·
O=C(N/N=C/c1cn(-c2cccs2)nc1-c1ccccc1)c1ccc(O)cc1	-5	6	12*	i	-2
COc1cc(/C=c2\sc3n(c2=O)C(c2ccccc2)C(c2ccccc2)=NN=3)ccc1O (stereo not given)	27	17	8	+	0
